Assay outcomes: PubChem, Pan Lab, Icahn School of Medicine at Mount Sinai
RBX1-CUL1 inh: inhibitors of human ROC1-CUL1 ubiquitin ligase activity. AID 1347404. P62877+Q13616. 0.6% of 140,000 active. in vitro K48 di-Ub FRET, acceptor:donor ratio, 45 min. inhibition, % at 10 µM; in the data active = inhibition above about 25%
Active calls of the source: *. The entries come from a sample that favours hits as a whole.

SMILES	RBX1-CUL1 inh
Cc1nc(-c2ccccc2)sc1-c1csc(Nc2ccccc2)n1	-2.4
O=C1NN(c2cccc(Cl)c2)C(=O)/C1=C/c1ccc(Br)cc1	60.2*
C=CCN=Cc1ccc2oc(C(=O)OCC)c(C)c2c1Cl	-2.6
Cc1ccccc1N1CCN(C(=O)Nc2ccccc2F)CC1	-10.0
O=C(NNc1ccc([N+](=O)[O-])cc1[N+](=O)[O-])c1cccc2ccccc12	-9.4
COC(=O)c1csc([N+](=O)[O-])c1SC(C)=O	76.9*
Cc1[nH]n(-c2ccccc2)c(=O)c1CCc1ccccc1	-3.7
O=C(Cc1ccccc1)NNC(=S)Nc1cccc(C(F)(F)F)c1	-8.6
CCCCOc1ccc(C(=O)C2C(=O)C(=O)N(CCCOC)C2c2ccc(O)c(OC)c2)cc1C (centres undefined)	1.4
CCOc1ccccc1-c1n[nH]c2c1CN(Cc1nccs1)CC2	5.3
COc1cc(OC)c(OC)cc1/C=C1\C(=O)NC(=S)N(c2ccc(F)cc2)C1=O	5.8
Cc1ccc(C(C)C)cc1OC(=O)C1CCCC1	4.3
COc1ccc(CCNC(=S)S)cc1OC	99.1*
COC(=O)CCCNc1nncc(-c2ccc3ccccc3c2)n1	3.2
NC(=O)c1ccccc1OCCOc1ccccc1	17.8
O=c1[nH]cc(Br)c(O)c1[N+](=O)[O-]	5.9
Cc1ccc(N2C(=O)/C(=C/c3cc(C)n(-c4ccccc4)c3C)C(=O)N(c3ccccc3)C2=S)cc1C	0.5
CN1C(=O)N(C)C2(O)c3ccccc3C(=O)C12O (centres undefined)	-8.1
Cc1ccc2nc(N3C(=O)C(=O)C(C(=O)c4cc5ccccc5o4)C3c3ccccc3)sc2c1 (centres undefined)	-3.2
CC(=O)c1ccc(NC(=O)C2=CC3C(=O)CC(c4ccccc4)CC3=NC2=O)cc1 (centres undefined)	-5.9
CCCCCCCCN1C(=O)/C(=C\c2ccc(N(C)C)cc2)C(=O)N(CCCC)C1=O	4.4
Nc1ccc(Br)c2cccnc12	62.3*
CC(C)c1ccccc1NC(=O)c1ccc(CN2CCCCC2)cc1	3.1
COc1cc(CNc2ccc(F)c(Cl)c2)ccc1OCC(=O)NC1CCCCC1	2.7
O=C1CC(c2ccccc2)CC2=Nc3ccccc3NC(c3cccc4ccccc34)C12 (centres undefined)	2.8
SMILES	RBX1-CUL1 inh
N=C1CCCN1c1ccc(Cl)c(Cl)c1	-1.7
CCOc1ccc(/C=C/C(=O)Nc2ccc3c(c2)OCO3)cc1OC	7.5
O=C1C(=O)/C(=C/c2ccccc2)CCC/C1=C/c1ccccc1	-1.3
CCOCCCNC(=O)CSc1ccc(Cl)cc1	-12.6
COc1ccc2c(=O)c(=O)c2c1	71.7*
COc1ccc(CC(=O)NCC2CCCN(C(=O)c3occc3C)C2)cc1 (centres undefined)	-4.3
N#Cc1c(N=C2CCCc3ccccc32)sc2c1CCCC2	-5.2
COc1ccc(CC(=O)Nc2ccc(S(=O)(=O)Nc3cc(OC)nc(OC)n3)cc2)cc1	35.4*
Cc1ccc(C2=NOC(=O)/C2=C\c2ccc(C)o2)cc1	48.6*
COc1cc(Cl)cc(C=C2C(=O)c3ccccc3C2=O)c1O	0.3
CCOc1cc(/C=C2\C(=O)NN(c3ccccc3)C2=O)cc(Cl)c1OCCCOc1ccc(Cl)cc1	2.5
C=CCN1C(=O)/C(=C/c2ccc(OCC(=O)O)c(OC)c2)SC1=S	12.8
CC1(C)CC(=O)/C(=C\c2ccccc2)C(C)(C)N1	25.0*
O=C1NC(=S)S/C1=C/c1ccc(N2N=C(c3ccccc3)CC2c2ccccc2)cc1 (centres undefined)	80.8*
Cc1ccc2nc(-c3ccc(Cl)cc3)cc(C(=O)O)c2c1	1.0
CCOC(=O)c1c(C)n(C)c2ccc(Oc3nccc(Nc4ccc(C)cc4)c3C#N)cc12	1.2
O=C(O)c1cccc(N2C(=O)/C(=C/c3ccc4c(c3)OCO4)SC2=S)c1	-1.6
CCOc1ccc(Nc2nc(=O)[nH]nc2C)cc1	-1.3
O=S(=O)(O)c1ccc2ncccc2c1	2.5
CCc1ccc(CNc2ccc(O)cc2)cc1	-15.3
